Assay outcomes from PubChem BioAssay.
Only some compounds are listed: those with a hit (about 5.4% of all), similar ones and a draw of the others.
ALR H2O2 inh – inhibitors of human ALR sulfhydryl oxidase, primary screen, biochemical, H2O2 detection, HRP-luminol luminescence, single point; FAD-linked sulfhydryl oxidase ALR (Homo sapiens), P55789; purified ALR, DTT oxidation; inhibition, % (no concentration beside the values); hit rate 3.8% among 290,000;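 active = mean replicate inhibition above about 79%, with every replicate also reaching it, limit read from the data; inconclusive = only one of the two criteria met; inactive = mean below limit and not every replicate reaching it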
Target sequence (P55789 whole entry, looked up): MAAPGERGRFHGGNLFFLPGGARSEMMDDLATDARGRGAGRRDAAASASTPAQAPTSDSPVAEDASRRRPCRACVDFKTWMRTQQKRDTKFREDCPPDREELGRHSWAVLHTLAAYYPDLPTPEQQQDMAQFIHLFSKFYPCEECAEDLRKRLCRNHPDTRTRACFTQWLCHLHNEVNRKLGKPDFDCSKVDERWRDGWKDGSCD
beta cell repl – inducers of MIN6 beta-cell proliferation, primary screen, ATP luminescence, uHTS; proliferation, % at 10 µM; AID 2380, 2010; hit rate 0.29% among 330,000; MIN6 cells proliferation, ATPlite luminescence, 48 h; cells starved in 0.2% serum; 100% = growth in 10% serum;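 active = compounds whose signal lies at least 3.5 SD above the mean of all wells on their plate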;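 note: 0% = DMSO-treated cells in low-serum medium and 100% = 10% serum control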
GASC-1 inh – inhibitors of GASC-1 histone demethylase, primary screen, biochemical, fluorescence, DELFIA europium; Lysine-specific demethylase 4C (Homo sapiens), Q9H3R0; GST-JMJD2C(1-420) H3K9me3 demethylation; inhibition, % at 2.35 µM; hit rate 0.069% among 330,000; AID 2099, 2009;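 active = more than half of a compound's replicate wells show inhibition beyond 50%, single wells judged on their own value; inconclusive = some, but no more than half, of replicates pass 50% inhibition; inactive = no replicate passes 50% inhibition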;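 note: signal counts dimethyl H3K9 product captured on neutravidin plate; 0% = median of DMSO wells and 100% = 0.3 times that DMSO median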
Target sequence (Q9H3R0 1-420 limits assumed): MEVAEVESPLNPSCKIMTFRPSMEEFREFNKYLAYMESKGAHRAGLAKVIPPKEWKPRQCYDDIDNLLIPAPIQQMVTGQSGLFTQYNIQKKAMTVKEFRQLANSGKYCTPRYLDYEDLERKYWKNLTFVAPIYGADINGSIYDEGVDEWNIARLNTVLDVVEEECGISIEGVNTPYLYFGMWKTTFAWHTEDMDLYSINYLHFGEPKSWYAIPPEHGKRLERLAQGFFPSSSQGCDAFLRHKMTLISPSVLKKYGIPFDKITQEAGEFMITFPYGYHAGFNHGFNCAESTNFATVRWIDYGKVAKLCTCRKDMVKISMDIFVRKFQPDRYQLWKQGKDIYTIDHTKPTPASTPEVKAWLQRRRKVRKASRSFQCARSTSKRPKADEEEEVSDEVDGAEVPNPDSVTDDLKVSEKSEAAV
Exocytosis inh – LAMP-1 surface exposure blockers, TALL-104 cells – cell-based, flow cytometry, MLPCN library, primary screen | TALL-104 LAMP-1 surface exposure; cells stimulated with thapsigargin and PMA | AID 651702, 2012 | hit rate 0.66% among 360,000 | inhibition, % at 10 µM;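 active = inhibition above about 55%, limit read from the data; inconclusive = no clear call, values can overlap the other calls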
M18AAP inhibitor – PfM18AAP inhibitors, malaria aminopeptidase, primary screen, biochemical, QFRET, recombinant enzyme | H-Glu-NHMec fluorogenic cleavage | hit rate 1.2% among 290,000 | M18 aspartyl aminopeptidase (Plasmodium falciparum 3D7) | inhibition, % at 7.35 µM;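 active = inhibition above the campaign mean inhibition over all tested compounds plus 3 SD, cut at about 28% in these data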;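 note: 0% = plate median of test compound wells and 100% = 2 mM ZnCl2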
SMARCA2 act – SMARCA2 (BRM) function activators, primary screen, cell-based, luminescence, high throughput. hit rate 1% among 370,000. activation, % at 9.1 µM. MG213 cells, MMTV-luciferase reporter, dexamethasone, overnight. AID 652017, 2013; in the data active = activation above about 7.8%;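 note: 0% = vehicle wells and 100% = reference activator wells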
SMARCA2 act conf – SMARCA2 (BRM) function activators, confirmation, cell-based, luminescence, triplicate | shares compounds with SMARCA2 act | MG213 cells, MMTV-luciferase with dexamethasone, overnight; MG213 cells expressing E1A, Rb sequestered; DMSO wells 0%, reference activator 100% | activation, % at 9.1 µM | hit rate 30% among 3,500;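 active = activation above its plate's cutoff, the mean activation of tested wells plus 3 SD, cut at about 7.9% in these data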
GAL4-VP16 Luc – GAL4-VP16 luciferase reporter activation, counter-screen for SMARCA2 (BRM) activator project, cell-based, pG5luc, luminescence, high throughput; shares compounds with SMARCA2 act; HEK293 GAL4-VP16 pG5luc reporter; scaled: DMSO wells 0%, SAHA wells 100%; activation, % at 9.1 µM; hit rate 41% among 3,500;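 active = activation above the solvent-only control well mean plus 3 SD, averaged across control plates, cut at about 5.2% in these data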
Numbers without * were called inactive; ? = inconclusive; . = not tested or not shown.

SMILES | ALR H2O2 inh | beta cell repl | GASC-1 inh | Exocytosis inh | M18AAP inhibitor | SMARCA2 act | SMARCA2 act conf | GAL4-VP16 Luc
COc1ccc(-c2cc(-c3ccccc3O)[nH]n2)cc1OC | . | -0.2 | 3.7 | 5.8 | 11.1 | 13.4* | 18.2* | 13.8*
O=C(CSc1nnc(-c2cccs2)o1)Nc1cc(Cl)cc(Cl)c1 | . | . | . | . | . | -0.2 | . | .
COc1ccc(N=C(C)C2=C(O)CSC2=O)cc1 | 2.1 | 0.5 | 0.0 | -3.9 | -16.5 | 6.0 | . | .
C[C@@H]1CN(C(=O)OC(C)(C)C)CCN1c1ccc(N2CCS(=O)(=O)CC2)c(C#N)c1 | . | . | . | . | . | -2.2 | . | .
Nc1nc2ncccc2cc1C(=O)NC1CC1 | . | . | . | . | . | -3.4 | . | .
COCCOC(=O)C1=C(C)NC2=C(C(=O)CCC2)C1c1ccc2c(c1)OCO2 (stereo unspecified) | -3.2 | 0.1 | 1.0 | 2.5 | 3.1 | -4.5 | . | .
Cc1ccsc1/C=N/N=C1\C(=O)Nc2ccccc21 | -4.9 | -1.0 | -12.2 | -2.2 | -3.6 | 4.6 | . | .
CCc1ccc2[nH]c(=O)c(CN(CCN(CC)CC)C(=O)Nc3ccccc3OC)cc2c1 | 0.8 | -3.3 | 10.8 | -0.4 | -1.4 | 9.0* | -0.6 | 0.9
O=[N+]([O-])c1cccc(-c2cn3ccccc3n2)c1 | -2.4 | 2.9 | -2.0 | -2.4 | 1.6 | 11.7* | 10.8* | 4.5
COC(=O)c1ccc(NC(=S)NC2c3ccccc3CC2O)cc1 (stereo unspecified) | 0.7 | -2.0 | -5.7 | 3.0 | 1.1 | 8.3* | 3.6 | 0.0
O=C(c1cc2cc(Br)ccc2o1)N1CCN(c2ccccc2)CC1 | -5.1 | -4.0 | 9.2 | -1.9 | 2.9 | 8.1* | 1.1 | 4.7
c1ccc(CCNc2nc3ccccc3n3nnnc23)cc1 | 0.0 | -0.6 | -8.5 | -3.4 | 2.8 | 0.4 | . | .
CS(=O)(=O)Nc1cccc(C2=NN(S(C)(=O)=O)C(c3ccc4c(c3)OCO4)C2)c1 (stereo unspecified) | -27.6 | 0.2 | 4.9 | -5.5 | -9.4 | 9.1* | 5.8 | 7.1*
COC(=O)N1C[C@H](Oc2ncccn2)[C@H]2C[C@@H]1c1ccccc1O2 | . | . | . | . | . | -5.7 | . | .
CN(CCOC(=O)CC1C=CCC1)C1CN(Cc2cn(Cc3ccccc3Cl)nn2)S(=O)(=O)C1 (stereo unspecified) | . | . | . | . | . | -1.9 | . | .
CCOC(=O)NC(=O)CSc1nc2ccc(OCC)cc2[nH]1 | -8.2 | -2.2 | 5.0 | -1.1 | 12.0 | -1.0 | . | .
CC(=O)c1ccc(NC(=S)NCCc2cccc(Cl)c2)cc1 | -0.2 | -4.8 | -28.7 | 8.0 | 6.0 | 8.0* | 4.7 | 10.7*
CCOC(=O)c1sc(=NC(=O)c2cccc(C)c2)n(C)c1C | 23.9 | -2.2 | 4.1 | 2.8 | 1.9 | 13.4* | 5.1 | 5.9*
CN1C/C(=C/c2ccccc2[N+](=O)[O-])C(=O)/C(=C\c2ccccc2[N+](=O)[O-])C1 | . | . | . | 30.9 | . | 26.2* | -15.5 | 5.1*
Cc1cc(Cl)nc(-c2ccccc2O)n1 | 2.3 | -1.4 | 10.9 | 0.3 | 0.3 | 0.4 | . | .
CN1CCN(S(=O)(=O)c2cccc(C(=O)Nc3sc4c(c3-c3nc5ccccc5[nH]3)CCCC4)c2)CC1 | -5.3 | 0.0 | 15.7 | 7.5 | -5.4 | 21.0* | 4.4 | 3.8
CCN1CCN(c2ccc(NC(=O)c3ccco3)cc2)CC1 | 3.6 | -1.9 | 2.0 | -0.6 | -8.6 | 8.3* | 5.5 | 5.0
O=S(=O)(c1cccc(-c2n[nH]c(=S)n2C2CCCC2)c1)N1CCOCC1 | 24.7 | 0.3 | -2.0 | -1.7 | 4.9 | 8.8* | -0.9 | 0.4
CN(C)CCCNC(=O)C[C@H]1C[C@H](C(=O)N2CCOCC2)[C@@]2(CCC3CCCC3)c3[nH]c4cc(-c5ccco5)ccc4c3CCN2C1=O | . | . | . | 0.9 | . | 8.2* | -3.8 | 0.1
Cc1ccc(S(=O)(=O)c2nc(-c3ccc(F)cc3)oc2N2CCOCC2)cc1 | 0.8 | 1.9 | -1.3 | 7.7 | -0.4 | 11.5* | -1.9 | -1.0
SMILES | ALR H2O2 inh | beta cell repl | GASC-1 inh | Exocytosis inh | M18AAP inhibitor | SMARCA2 act | SMARCA2 act conf | GAL4-VP16 Luc
CCc1ccccc1OCC(=O)OCC(=O)Nc1cc(C)on1 | 0.4 | -3.7 | -10.9 | 6.5 | . | 8.3* | -2.1 | 0.4
COc1ccc(S(=O)(=O)N2CCCC2)cc1NC(=O)c1ccccc1 | 0.6 | -0.4 | 11.0 | 3.3 | -8.1 | 8.1* | 0.3 | 1.6
CN(C)C(=O)CCc1ccc2c3c([nH]c2c1)[C@]1(CCC2CCCC2)[C@@H](C(=O)N2CCOCC2)C[C@H](CC(=O)NCCc2ccccn2)C(=O)N1CC3 | . | . | . | -4.9 | . | 8.0* | -4.9 | 1.4
CCN(CC)C(=O)CC[C@@H]1CC[C@]2(CCCN(S(C)(=O)=O)C2)O1 | . | . | . | . | . | -0.4 | . | .
COC(=O)[C@]12C[C@H](CC(=O)NCc3ccc(C)o3)C(=O)N(Cc3ccco3)C1=C[C@H](C(C)C)O[C@@H]2C1CC1 | . | . | . | . | . | 2.8 | . | .
COC(=O)[C@]12C[C@H](CC(=O)NCC34CC5CC(CC(C5)C3)C4)C(=O)N(Cc3ccccc3)C1=C[C@H](COCc1ccccc1)O[C@@H]2C | . | . | . | . | . | 3.2 | . | .
Cc1nnc2sc(SCc3ccccc3)nn2c1=O | 19.8 | 0.0 | ? | . | -2.8 | . | . | .
C[C@@H]1[C@@H](O)C[C@@]2(C[C@H](O)c3cc(Cl)cc(Cl)c3O2)O[C@H]1c1ccccc1Cl | . | . | . | . | . | -1.5 | . | .
c1ccc(-c2cc(NCCN3CCCCC3)c3ccccc3n2)cc1 | . | -6.0 | 7.4 | 34.1 | -4.0 | 24.6* | 77.6* | 0.4
C[C@H]1CN(c2ccc(N3CCNC[C@@H]3C)cc2C#N)CCN1Cc1ccccc1 | . | . | . | . | . | 10.7* | -2.0 | -0.1
COC(=O)[C@]12C[C@H](CC(=O)NCc3ccc(C)o3)C(=O)N(Cc3cccc4ccccc34)C1=C[C@H](C1CCCC1)O[C@@H]2C | . | . | . | . | . | -3.3 | . | .
NC(=O)C1CCCN(Cc2ccc(Cl)cc2)C1 (stereo unspecified) | -11.2 | 0.7 | 7.6 | 0.8 | 2.9 | 8.3* | 6.0 | -1.1
CCOc1cccc(C(=O)Nc2ccc3[nH]ncc3c2)c1 | -14.4 | -3.1 | 113.3 | -2.9 | -4.3 | 0.9 | . | .
Cc1ccc(CN2CCCCC(NC(=O)c3ccc(-c4ccccc4)cc3)C2=O)cc1 (stereo unspecified) | . | . | . | . | . | -3.1 | . | .
O=C(COc1ccc(Br)cc1Br)NNC(=O)c1cccs1 | . | -3.1 | -6.2 | -5.7 | 7.4 | 10.5* | 6.7 | 8.8*
O=C(Nc1ccccc1Br)C1CCN(C(=O)Cc2ccccc2)CC1 | -2.7 | 4.0 | -4.5 | 0.6 | -4.4 | 9.0* | -2.5 | 1.6
COc1cc(Nc2ccn3nc(-c4ccccc4Cl)cc3n2)cc(OC)c1OC | . | . | . | 0.1 | . | 2.5 | . | .
CCCCCCCCN1CCS(=O)(=O)N(Cc2ccc(C(F)(F)F)cc2)C(C(=O)OC)C1 (stereo unspecified) | . | . | . | . | . | 1.8 | . | .
CCCC(=O)N1CCN(c2ccc(NC(=O)c3ccco3)cc2)CC1 | 2.3 | -1.7 | 5.1 | -2.1 | -0.3 | 4.3 | . | .
